Results as given in PubChem BioAssay (NCATS).
Results filed as inconclusive are left out. Unmarked numbers belong to inactive results. Calls come from the whole dose curve; as a rule, active = well fitted inhibition curve with a large enough effect; inconclusive = small, poorly fitted or top-dose-only effect; inactive = flat fitted curve, though single readings scatter.

Assay: qHTS for Inhibitors of Plasmodium falciparum (HB3) proliferation (AID 504318);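 note: 0% = DMSO vehicle and -100% = artemisinin control; nearly all actives have a fitted effect of over 60% in size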
Conditions: P. falciparum HB3 in erythrocytes, SYBR Green DNA, 72 h; series mostly up to 7.21 µM; activity change, negative = inhibition: at the top concentration
Procedure, shortened: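 Parasite growth measured as SYBR Green DNA fluorescence (ex 485, em 535 nm) after overnight lysis following 72 h culture at 37 °C, 0.3% parasitemia, 2.5% hematocrit. Values normalized against DMSO and 0.29 uM artemisinin controls, with plate-stack correction.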
In the case of COC(=O)[C@H](C=C[C@H](C)Cc1cc(Br)cc(OCc2ccccc2)c1OC)OCc1ccccc1, the “activity change, negative = inhibition” value is reported as 7.2%. In the case of COC(=O)C1=C(C(=O)OC)[C@@H]2N(C)c3ccc(OC)cc3[C@@]23C[C@@H](C(=O)OC)N(C(=O)c2ccco2)C3=N1, the “activity change, negative = inhibition” value is reported as 1.93%. With CCCCCCCC=CC1=CC2(C)CC1(C)C(CCCCCCC)CC2=O (stereo not drawn) the “activity change, negative = inhibition” value was -2.42%. With Cc1cc(F)ccc1O[C@H]1C=C[C@@H](c2ccc3c(c2)OCO3)O[C@H]1CO the “activity change, negative = inhibition” value was -5.99%. In the case of C=CCN=C1NC(CCc2ccccc2)C(C(=O)OC)=C(C)N1CC (stereo not drawn), the “activity change, negative = inhibition” value is reported as -4.7%. In the case of COc1ccc(COC(=O)NN=C2C[C@@H](O)[C@@H](O)[C@@H]3[C@H]4C(=O)N([C@@H](C)c5ccccc5)C(=O)[C@@H]4CC[C@H]23)cc1, the “activity change, negative = inhibition” value is reported as -7.81%. With COC(=O)N[C@@H](c1ccco1)C(C(C)=O)C(=O)OC (stereo partly drawn) the “activity change, negative = inhibition” value was -3.26%. For COc1ccc(OC[C@@H]2CC3[C@@H](CC[C@@H](C)[C@H]3c3ccc(Br)cc3)C(=O)O2)cc1 (stereo partly drawn), the “activity change, negative = inhibition” value was 2.53%. With COC(=O)N1C2=C(c3ccccc3[C@@H]1CC(=O)O)[C@@H]1O[C@@H](C2)c2ccccc21 the “activity change, negative = inhibition” value was -3.43%. In the case of C=C=CCCN1C(=O)NC(c2ccccc2)C(C(=O)OC)=C1C (stereo not drawn), the “activity change, negative = inhibition” value is reported as 1.31%. For COC(=O)c1ccccc1C[C@]1(C(=O)OC)C=C[C@H](C)[C@@H](c2ccccc2)N1C(=O)C(F)(F)F, the “activity change, negative = inhibition” value was -13.2%. For CC(=O)OC[C@H]1O[C@H](CC=NO[C@H](C)CN2CCCCc3nc(C)c(C)cc32)C=C[C@@H]1OC(C)=O, the “activity change, negative = inhibition” value was 2.47%. In the case of COC1=C[C@H](C(=O)NCCOC(C)=O)[C@@]2(C)Cc3ccccc3[C@@H]2CC1=O, the “activity change, negative = inhibition” value is reported as -3.77%.
